In PubChem BioAssay AID1508601 (ICCB-Longwood Screening Facility, Harvard Medical School, 2020):
Where “and” joins values, the source holds several entries; their conditions need not be identical. Equal values may be shown once. About 85 (1%) of roughly 5,700 compounds were called active. Cut-off read from the data, not from the text of the source: active = p53-positive nuclei above about 36% (passing the limit was not always enough); inactive = the rest. Only a selection was taken, and actives are over-represented in it overall.

How the values were obtained:
[1] = nuclear p53 accumulation, HPV+ cells – imaging, p53-positive nuclei imaging, 24 h, 48 h (AID 1508601); settings: 24/48 h
[2] = target: Cellular tumor antigen p53 (Homo sapiens) (UniProt P04637); test: as above; settings: 24/48 h, stronger effect = higher value
Chain of Cellular tumor antigen p53 (Homo sapiens) (P04637 whole entry, looked up): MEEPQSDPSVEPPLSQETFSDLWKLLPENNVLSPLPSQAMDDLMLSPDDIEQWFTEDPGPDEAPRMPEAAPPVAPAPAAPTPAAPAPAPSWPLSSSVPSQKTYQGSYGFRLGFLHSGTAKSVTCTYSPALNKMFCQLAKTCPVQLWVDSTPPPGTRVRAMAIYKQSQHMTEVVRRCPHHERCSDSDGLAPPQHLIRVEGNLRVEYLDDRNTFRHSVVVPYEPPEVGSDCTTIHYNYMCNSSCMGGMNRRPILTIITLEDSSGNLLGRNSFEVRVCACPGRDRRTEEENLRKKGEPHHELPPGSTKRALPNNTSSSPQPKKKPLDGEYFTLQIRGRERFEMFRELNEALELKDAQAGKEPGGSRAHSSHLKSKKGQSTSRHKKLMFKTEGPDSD

[3] = measured here: cell number at 24 h, Library stock concentration: 10 mM
[4] = measured here: cell number at 48 h, Library stock concentration: 10 mM
[5] = Library stock concentration: 10 mM
[6] = measured here: p53 positive nuclei at 24 h, Library stock concentration: 10 mM
[7] = measured here: cell number at 24 h, concentration not given here
[8] = measured here: cell number at 48 h, concentration not given here
[9] = measured here: p53 positive nuclei at 24 h, concentration not given here
[10] = measured here: cell number at 24 h, Library stock concentration: 3.33 mM
[11] = measured here: cell number at 48 h, Library stock concentration: 3.33 mM
[12] = Library stock concentration: 3.33 mM
[13] = measured here: p53 positive nuclei at 24 h, Library stock concentration: 3.33 mM
[14] = measured here: cell number at 24 h, Library stock concentration: 80 uM
[15] = measured here: cell number at 24 h, Library stock concentration: 400 uM
[16] = measured here: cell number at 24 h, Library stock concentration: 2 mM
[17] = measured here: cell number at 48 h, Library stock concentration: 80 uM
[18] = measured here: cell number at 48 h, Library stock concentration: 400 uM
[19] = measured here: cell number at 48 h, Library stock concentration: 2 mM
[20] = Library stock concentration: 80 uM
[21] = Library stock concentration: 400 uM
[22] = Library stock concentration: 2 mM
[23] = measured here: p53 positive nuclei at 24 h, Library stock concentration: 80 uM
[24] = measured here: p53 positive nuclei at 24 h, Library stock concentration: 400 uM
[25] = measured here: p53 positive nuclei at 24 h, Library stock concentration: 2 mM

`NC(=O)c1ncn(C2OC(CO)C(O)C2O)c1O` (centres undefined) showed a nuclei count, normalised ([1]; measured here: cell number at 24 h, Library stock concentration: 500 nM) of 107%, a nuclei count, normalised ([1]; measured here: cell number at 24 h, Library stock concentration: 1.5 uM) of 106% and a nuclei count, normalised ([1]; measured here: cell number at 24 h, Library stock concentration: 4.6 uM) of 114%. For the same compound, the nuclei count, normalised ([1]; measured here: cell number at 24 h, Library stock concentration: 13.7 uM) was 113%, the nuclei count, normalised ([1]; measured here: cell number at 24 h, Library stock concentration: 41 uM) was 103% and the nuclei count, normalised ([1]; measured here: cell number at 24 h, Library stock concentration: 123 uM) was 107%. It also gave a nuclei count, normalised ([1]; measured here: cell number at 24 h, Library stock concentration: 370 uM) of 112%, a nuclei count, normalised ([1]; measured here: cell number at 24 h, Library stock concentration: 1.111 mM) of 97.9% and a nuclei count, normalised ([1]; measured here: cell number at 24 h, Library stock concentration: 3.333 mM) of 106%. It also gave a nuclei count, normalised [1, 3] of 104%, a nuclei count, normalised ([1]; measured here: cell number at 48 h, Library stock concentration: 500 nM) of 106% and a nuclei count, normalised ([1]; measured here: cell number at 48 h, Library stock concentration: 1.5 uM) of 107%. It also gave a nuclei count, normalised ([1]; measured here: cell number at 48 h, Library stock concentration: 4.6 uM) of 110%, a nuclei count, normalised ([1]; measured here: cell number at 48 h, Library stock concentration: 13.7 uM) of 108% and a nuclei count, normalised ([1]; measured here: cell number at 48 h, Library stock concentration: 41 uM) of 107%. The nuclei count, normalised ([1]; measured here: cell number at 48 h, Library stock concentration: 123 uM) was 107%, the nuclei count, normalised ([1]; measured here: cell number at 48 h, Library stock concentration: 370 uM) was 113% and the nuclei count, normalised ([1]; measured here: cell number at 48 h, Library stock concentration: 1.111 mM) was 105%. For the same compound, the nuclei count, normalised ([1]; measured here: cell number at 48 h, Library stock concentration: 3.333 mM) was 108%, the nuclei count, normalised [1, 4] was 102% and the p53-positive nuclei, normalised ([2]; Library stock concentration: 500 nM) was -0.204% (inactive). The p53-positive nuclei, normalised ([2]; Library stock concentration: 1.5 uM) was -0.0465% (inactive), the p53-positive nuclei, normalised ([2]; Library stock concentration: 4.6 uM) was 0.0159% (inactive) and the p53-positive nuclei, normalised ([2]; Library stock concentration: 13.7 uM) was -0.0544% (inactive). For the same compound, the p53-positive nuclei, normalised ([2]; Library stock concentration: 41 uM) was -0.167% (inactive), the p53-positive nuclei, normalised ([2]; Library stock concentration: 123 uM) was -0.128% (inactive) and the p53-positive nuclei, normalised ([2]; Library stock concentration: 370 uM) was -0.0645% (inactive). For the same compound, the p53-positive nuclei, normalised ([2]; Library stock concentration: 1.111 mM) was -0.129% (inactive), the p53-positive nuclei, normalised ([2]; Library stock concentration: 3.333 mM) was -0.208% (inactive) and the p53-positive nuclei, normalised [2, 5] was -0.16% (inactive). For the same compound, the p53-positive nuclei, normalised ([2]; measured here: p53 positive nuclei at 24 h, Library stock concentration: 500 nM) was -0.239%, the p53-positive nuclei, normalised ([2]; measured here: p53 positive nuclei at 24 h, Library stock concentration: 1.5 uM) was -0.0183% and the p53-positive nuclei, normalised ([2]; measured here: p53 positive nuclei at 24 h, Library stock concentration: 4.6 uM) was -0.139%. For the same compound, the p53-positive nuclei, normalised ([2]; measured here: p53 positive nuclei at 24 h, Library stock concentration: 13.7 uM) was -0.19%, the p53-positive nuclei, normalised ([2]; measured here: p53 positive nuclei at 24 h, Library stock concentration: 41 uM) was -0.128% and the p53-positive nuclei, normalised ([2]; measured here: p53 positive nuclei at 24 h, Library stock concentration: 123 uM) was 0.0805%. For the same compound, the p53-positive nuclei, normalised ([2]; measured here: p53 positive nuclei at 24 h, Library stock concentration: 370 uM) was -0.0891%, the p53-positive nuclei, normalised ([2]; measured here: p53 positive nuclei at 24 h, Library stock concentration: 1.111 mM) was -0.183% and the p53-positive nuclei, normalised ([2]; measured here: p53 positive nuclei at 24 h, Library stock concentration: 3.333 mM) was -0.128%. It also gave a p53-positive nuclei, normalised [2, 6] of -0.0747%.
In the case of `O=C(c1cn2cccnc2n1)N1CCCC(Cn2cc(C3CCCC3)nn2)C1` (centres undefined), the nuclei count, normalised [1, 7] is reported as 84.5%, the nuclei count, normalised [1, 8] is reported as 92.1% and the p53-positive nuclei, normalised ([2]; concentration not given here) is reported as -0.0576% (inactive). It also gave a p53-positive nuclei, normalised [2, 9] of -0.142%.
In the case of `C#C[C@@]1(O)CC[C@H]2[C@@H]3CCc4cc(O)ccc4[C@@H]3CC[C@@]21C`, the nuclei count, normalised [1, 10] is reported as 80.8%, the nuclei count, normalised [1, 11] is reported as 66.7% and the p53-positive nuclei, normalised [2, 12] is reported as 15.7% (inactive). The p53-positive nuclei, normalised [2, 13] was 2.17%.
With `C#C[C@]1(O)CCC2C3CCc4cc(O)ccc4C3CC[C@@]21C` (some centres undefined) the nuclei count, normalised [1, 7] was 85.4%, the nuclei count, normalised [1, 8] was 37.7% and the p53-positive nuclei, normalised ([2]; concentration not given here) was 83% (active). It also gave a p53-positive nuclei, normalised [2, 9] of 8.99%.
Work on `C#C[C@]1(O)CC[C@@H]2[C@@H]3CCc4cc(O)ccc4[C@@H]3CC[C@@]21C` yielded a nuclei count, normalised [1, 14] of 97.1%, a nuclei count, normalised [1, 15] of 108% and a nuclei count, normalised [1, 16] of 101%. For the same compound, the nuclei count, normalised [1, 3] was 72.9%, the nuclei count, normalised [1, 17] was 108% and the nuclei count, normalised [1, 18] was 108%. The nuclei count, normalised [1, 19] was 102%, the nuclei count, normalised [1, 4] was 30.5% and the p53-positive nuclei, normalised [2, 20] was 0.0565% (inactive). For the same compound, the p53-positive nuclei, normalised [2, 21] was 0.0172% (inactive), the p53-positive nuclei, normalised [2, 22] was 0.0704% (inactive) and the p53-positive nuclei, normalised [2, 5] was 76.1% (inactive). The p53-positive nuclei, normalised [2, 23] was -0.0527%, the p53-positive nuclei, normalised [2, 24] was 0.068% and the p53-positive nuclei, normalised [2, 25] was 0.0711%. It also gave a p53-positive nuclei, normalised [2, 6] of 6.02%.
Compound `C#CCOc1ccc2c(c1)c(-c1ccc(C(C)C)cc1)nc(=O)n2C(C)C` has a nuclei count, normalised ([1]; measured here: cell number at 24 h, Library stock concentration: 46 uM) of 104%, a nuclei count, normalised ([1]; measured here: cell number at 24 h, Library stock concentration: 278 uM) of 110% and a nuclei count, normalised ([1]; measured here: cell number at 24 h, Library stock concentration: 1.67 mM) of 104%. For the same compound, the nuclei count, normalised [1, 3] was 112%, the nuclei count, normalised ([1]; measured here: cell number at 48 h, Library stock concentration: 46 uM) was 101% and the nuclei count, normalised ([1]; measured here: cell number at 48 h, Library stock concentration: 278 uM) was 101%. For the same compound, the nuclei count, normalised ([1]; measured here: cell number at 48 h, Library stock concentration: 1.67 mM) was 97.6%, the nuclei count, normalised [1, 4] was 101% and the p53-positive nuclei, normalised ([2]; Library stock concentration: 46 uM) was -0.166% (inactive). For the same compound, the p53-positive nuclei, normalised ([2]; Library stock concentration: 278 uM) was 0.0283% (inactive), the p53-positive nuclei, normalised ([2]; Library stock concentration: 1.67 mM) was 0.0841% (inactive) and the p53-positive nuclei, normalised [2, 5] was -0.00718% (inactive). For the same compound, the p53-positive nuclei, normalised ([2]; measured here: p53 positive nuclei at 24 h, Library stock concentration: 46 uM) was -0.153%, the p53-positive nuclei, normalised ([2]; measured here: p53 positive nuclei at 24 h, Library stock concentration: 278 uM) was -0.218% and the p53-positive nuclei, normalised ([2]; measured here: p53 positive nuclei at 24 h, Library stock concentration: 1.67 mM) was -0.0911%. The p53-positive nuclei, normalised [2, 6] was -0.218%.
Compound `O=C(O)C=Cc1ccc(Cn2ccnc2)cc1` has a nuclei count, normalised [1, 14] of 111%, a nuclei count, normalised [1, 15] of 104% and a nuclei count, normalised [1, 16] of 103%. The nuclei count, normalised [1, 10] was 103% and 107%, the nuclei count, normalised [1, 3] was 108% and the nuclei count, normalised [1, 17] was 108%. The nuclei count, normalised [1, 18] was 104%, the nuclei count, normalised [1, 19] was 103% and the nuclei count, normalised [1, 11] was 110% and 99.3%. For the same compound, the nuclei count, normalised [1, 4] was 103%, the p53-positive nuclei, normalised [2, 20] was 0.0181% (inactive) and the p53-positive nuclei, normalised [2, 21] was 0.0683% (inactive). The p53-positive nuclei, normalised [2, 22] was 0.0233% (inactive), the p53-positive nuclei, normalised [2, 12] was -0.0503% (inactive) and -0.0965% (inactive) and the p53-positive nuclei, normalised [2, 5] was -0.178% (inactive). The p53-positive nuclei, normalised [2, 23] was 0.0685%, the p53-positive nuclei, normalised [2, 24] was 0.0107% and the p53-positive nuclei, normalised [2, 25] was 0.0098%. The p53-positive nuclei, normalised [2, 13] was -0.252% and -0.232% and the p53-positive nuclei, normalised [2, 6] was -0.12%.
